Experimental data reported in paper PMC5540273 (PLoS ONE, 2017).

Key:
Conditions in all cases: concentration: 1 μM, replicates: in singlicate; n = 1
[1] = system: JAK1(JH2domain-pseudokinase)
[2] = system: JAK2(JH1domain-catalytic)
[3] = system: JAK3(JH1domain-catalytic)
[4] = system: T1, JNK1
T1 construct: gene MAPK8

[5] = system: T2, JNK2
T2 construct: gene MAPK9

[6] = system: T3, JNK3
T3 construct: gene MAPK10

[7] = system: KIT-autoinhibited
[8] = system: KIT
[9] = system: LATS1
[10] = system: LATS2
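Further: KINOMEscan kinase panel screen.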

Row | SMILES | %Inh [1] | %Inh [2] | %Inh [3] | %Inh [4] | %Inh [5] | %Inh [6] | %Inh [7] | %Inh [8] | %Inh [9] | %Inh [10]
1 | CN(c1ccc(NC(=O)N2CCN(CCCN3CCOCC3)CC2)cc1)c1ccnc(Nc2ccc(CS(C)(=O)=O)cc2)n1.Cl [GW830899] | 44% | 65% | 14% | 46% | 0% | 0% | 0% | 98.8% | 0% | 0%
2 | CCOc1nccc(-c2c(-c3ccc(F)cc3)ncn2C2CCNCC2)n1 [SB-249175] | 0% | 26% | 26% | 58% | 89% | 90.2% | 8% | 17% | 0% | 29%
3 | COc1cccc2c(-c3ccncc3)c(-c3ccc(F)cc3)nn12 [GW468513] | 67% | 11% | 0% | 96% | 99.8% | 99.9% | 0% | 8% | 0% | 8%
4 | Cc1cc(-c2c(-c3ccc(F)cc3)ncn2CCCN2CCOCC2)nc(N)n1 [SB-222517] | 57% | 16% | 0% | 5% | 0% | 0% | 20% | 15% | 15% | 0%
5 | CN(C)CCNS(=O)(=O)c1ccc(-c2ccnc3[nH]ccc23)cc1 [GSK977620] | 0% | 82% | 56% | 29% | 17% | 15% | 0% | 9% | 29% | 93%
6 | CN(c1ccc(NC(=O)Nc2cccc(Cl)c2)cc1)c1ccnc(N)n1.Cl [GW830707] | 0% | 27% | 0% | 0% | 0% | 0% | 45% | 100% | 18% | 0%
7 | COc1cc(Nc2nccc(N3CCC(NS(=O)(=O)c4ccc(NC(C)=O)cc4)CC3)n2)cc(OC)c1OC [GSK1379825] | 83% | 96.3% | 8% | 44% | 37% | 31% | 0% | 90% | 0% | 0%
8 | CS(=O)(=O)c1cccc(CNc2nc(Nc3ccc4c(c3)CCC(=O)N4)ncc2C(F)(F)F)c1 | 94.3% | 99.6% | 100% | 49% | 27% | 48% | 30% | 44% | 0% | 0%
9 | CC(C)NCC(Cc1ccccc1)NC(=O)c1cc(Br)c(-c2ccnc3[nH]ccc23)s1.Cl.Cl (stereo not shown) [GSK1383281] | 0% | 71% | 82% | 28% | 12% | 12% | 0% | 50% | 100% | 70%
10 | Nc1ncc(-c2ccc3nccc(-c4ccncc4)c3c2)cc1S(=O)(=O)N1CCCCC1 [GSK1693850] | 14% | 0% | 0% | 35% | 18% | 29% | 0% | 44% | 21% | 0%
11 | Cc1ccc(NC(=O)c2cccc(N3CCCCC3)c2)cc1-c1ccc(C(=O)NCC2CC2)cc1 [GSK1917008] | 19% | 15% | 0% | 22% | 30% | 10% | 6% | 79% | 0% | 16%
12 | Cc1cc(-c2ccnc(Nc3cccc(C#N)c3)n2)cc(C)c1O [GSK1440913] | 78% | 92.6% | 74% | 98.9% | 77% | 99% | 0% | 49% | 0% | 0%
13 | Cc1ccccc1CC(=O)N1CCc2cc(-c3cn(C)c4ncnc(N)c34)ccc21 [GSK2603346] | 0% | 26% | 0% | 1% | 13% | 7% | 1% | 99.8% | 0% | 0%
14 | COc1cccc(-c2nc(-c3ccccc3)[nH]c2-c2ccncc2)c1 [SB-610250] | 12% | 17% | 0% | 30% | 83% | 90% | 0% | 0% | 45% | 0%
15 | CC(C)(C)c1ccc(C(=O)Nc2cn3cc(-n4ccnc4)ccc3n2)cc1 | 2% | 26% | 0% | 5% | 0% | 0% | 20% | 98.4% | 0% | 0%
16 | COC(=O)Nc1nc2ccc(Oc3ccc(CC(=O)Nc4cc(C(F)(F)F)ccc4F)cc3)cc2[nH]1 [GW680903] | 0% | 7% | 0% | 1% | 6% | 0% | 8% | 100% | 12% | 0%
